Data on 39 compounds can be found in PubChem BioAssay (NCATS).

Results filed as inconclusive are left out. Entries that show only a call come without a potency. Calls of active or inactive are those of the source. The call rests on the fitted dose curve; in most records, active means well fitted inhibition curve with a large enough effect; inconclusive means small, poorly fitted or top-dose-only effect; inactive means no such curve, though single readings can be large or run the other way.
Potency means the concentration at half of the fitted maximal effect.

The first assay has as its system Zika virus NS2B-NS3 protease (unlinked complex). The assay is described as follows: Primary screen GU Rhodamine qHTS for Zika virus inhibitors: Unlinked NS2B-NS3 protease assay (AID 1347159). Further: nearly all actives have a fitted effect of over 60% in size. The settings on record: Recombinant ZIKV NS2B-NS3 protease, Rhodamine110 substrate fluorescence; series mostly up to 107 µM. A digest of the protocol: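 Unlinked NS2B/NS3, 25 nM; Rhod110 peptide, 1.5 microM; compounds, up to 114 microM. Reaction run 15 min at RT in 10 mM Tris-HCl pH 8.0, 0.01% Tween 20; kinetic fluorescence change fitted with a 4-parameter Hill model.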
In general terms: qHTS replaces the single test concentration by a dilution series.
In the case of `COC(=O)[C@H](Cc1cccc(C(=N)N)c1)[C@@H](C)NC(=O)c1ccc(-c2cc[n+]([O-])cc2)cc1`, the Potency entry is “inactive”. The same measure, in the same setting: for `Cc1cc(OCCN2CCOCC2)nn1-c1ccc2ccccc2c1` the value was “inactive”; for `CC1=C(CO)C2(C)CCCC(C)(C)C2C(O)C1O` (stereo not drawn), “inactive”. Still for that read-out and setting: for `Cc1onc(-c2c(Cl)cccc2Cl)c1CC(=O)NCc1ccc(OCC(F)(F)F)nc1` the value was “inactive”; for `C/C(=C/CO)CC[C@H]1[C@]2(C)C[C@H](O)CC(C)(C)[C@H]2CC[C@]1(C)O`, “inactive”; for `C[C@]12CC/C(=N\OCC(=O)O)C=C1CC[C@@H]1[C@@H]2[C@@H](O)C[C@@]2(C)[C@H]1CC[C@]2(O)C(=O)CO`, “inactive”. Still for that read-out and setting: for `OC[C@H]1O[C@@H](O[C@H]2[C@H](O)[C@@H](CO)O[C@@H](OCc3ccccc3)[C@@H]2O[C@@H]2OC[C@](O)(CO)[C@H]2O)[C@H](O)[C@@H](O)[C@@H]1O` the value was “inactive”; for `CCCO[C@@H]1O[C@H](CO)[C@@H](O)[C@H](O)[C@H]1O[C@@H]1OC[C@@H](O)[C@H](O)[C@H]1O`, “inactive”; for `CC1(C)CCC[C@@]2(C)[C@H]1[C@H](O)C=C(CO)[C@]2(O)CO`, “inactive”. Consider `CC1(C)O[C@H]2CC(=O)OC[C@@]23C1=C(O)C(=O)[C@]1(C)C3CC[C@@]2(C)[C@H](c3ccoc3)OC(=O)[C@H]3O[C@]321` (stereo partly drawn), for which the Potency result is “inactive”. Same read-out and setting: for `CCOc1ncc(S(=O)(=O)N2CCN(CC)CC2)cc1-c1nc2c(CC)n(CCOC)nc2c(=O)[nH]1` the value was “inactive”; for `COc1cc(O)cc2c1C(=O)OC(C)CCCCCCC2` (stereo not drawn), 20 µM (active); for `C/C(=C\C(=O)C[C@@]12C(=O)O[C@]3(C)CC[C@H]1C[C@H]23)C(N)=O`, “inactive”. Still for that read-out and setting: for `CC1(C)CC2C3=CCC4[C@@]5(C)CC[C@H](OC6OCC(O)C(OC7OC(CO)C(O)C(O)C7O)C6O)C(C)(C)C5CC[C@@]4(C)[C@]3(C)C[C@H](O)[C@@]2(CO)[C@H](OC(=O)c2ccccc2)C1` (stereo partly drawn) the value was “inactive”.

Another assay relates to Zika virus NS2B-NS3 protease (linked construct). The assay is described as follows: Primary screen NINDS Rhodamine qHTS for Zika virus inhibitors (AID 1347160). Further: nearly all actives have a fitted effect of over 55% in size. To be noted: purified NS2B-NS3 protease, Rhodamine110 substrate fluorescence; series mostly up to 33.1 µM. The gist of the method: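 Single-chain NS2B-NS3 protease, 25 nM, pH 8.0; compounds preincubated 15 min. Activity: Rhodamine110 release from 1.5 microM substrate over 15 min, room temperature, data fitted to 4-parameter Hill.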
For `COc1ccc(CCC(=O)O)c(O[C@@H]2O[C@H](CO)[C@@H](O)[C@H](O)[C@H]2O)c1`, the Potency entry is “inactive”. Same read-out and setting: for `C/C=C(\C)C(=O)OC1C(C)C2(O)C3C=C(C)C(=O)C3CC(CO)=CC2C2C(C)(C)C12OC(C)=O` (stereo not drawn) the value was “inactive”; for `CC1(C)CC=C(C#Cc2ccccc2)c2cc(/C=C/c3ccc(C(=O)O)cc3)ccc21`, 15.8 µM (active); for `CCC1=C(C)C(=O)C(C)CC12C(=O)CCC2C(=O)O` (stereo not drawn), “inactive”. Still for that read-out and setting: for `C[C@@H]1O[C@@H](O[C@@H]2[C@@H](O)[C@H](O[C@@H]3[C@@H](O)[C@@H](O)[C@H](O[C@H]4[C@H](OC(=O)[C@]56CCC(C)(C)C[C@H]5C5=CCC7[C@@]8(C)C[C@H](O)[C@H](O[C@@H]9O[C@H](C(=O)O)[C@@H](O)[C@H](O)[C@H]9O)[C@@](C)(CO)C8[C@H](O)C[C@@]7(C)[C@]5(C)C[C@H]6O)O[C@@H](CO)[C@@H]4O)O[C@H]3C)OC[C@H]2O)[C@H](O)[C@H](O)[C@H]1O` (stereo partly drawn) the value was “inactive”; for `C/C=C(\C)C(=O)OC[C@H]1O[C@H](O[C@H]2O[C@H](CO)[C@@H](O)[C@H](O)[C@H]2O[C@@H]2O[C@H](CO)[C@@H](O)[C@H](O)[C@H]2O)[C@H](O[C@@H]2O[C@H](CO)[C@@H](O)[C@H](O)[C@H]2O)[C@@H](O)[C@@H]1O`, “inactive”. Same read-out and setting: for `CC(=O)c1ccc(O[C@@H]2OC[C@@H](O)[C@H](O)[C@H]2O[C@]2(CO)O[C@H](CO)[C@@H](O)[C@@H]2O)c(O)c1` the value was “inactive”; for `CCC(C)C(=O)OC[C@H]1O[C@H](O[C@H]2O[C@H](CO)[C@@H](O)[C@H](O)[C@H]2O)[C@H](O)[C@@H](O)[C@@H]1O` (stereo partly drawn), “inactive”; for `CC1(C)CC[C@]2(C(=O)O[C@@H]3O[C@H](CO)[C@@H](O)[C@H](O)[C@H]3O)CC[C@]3(C)C(=CCC4[C@@]5(C)CC[C@H](O[C@@H]6O[C@H](C(=O)O)[C@@H](O[C@@H]7O[C@H](CO)[C@@H](O)[C@H](O)[C@H]7O)[C@H](O)[C@H]6O[C@@H]6O[C@H](CO)[C@@H](O)[C@H](O)[C@H]6O)C(C)(C)C5CC[C@]43C)C2C1` (stereo partly drawn), “inactive”. In the case of `C[C@H](/C=C/[C@@]1(O)[C@H](C)CC(=O)CC1(C)C)O[C@@H]1O[C@H](CO[C@@H]2OC[C@@H](O)[C@H](O)[C@H]2O)[C@@H](O)[C@H](O)[C@H]1O`, the Potency entry is “inactive”. Same read-out and setting: for `CC1=CCC(O)C2(C)CCC3C(C)C(=O)OC3C12` (stereo not drawn) the value was “inactive”. On the same count and under the same terms, for `CCc1nn(CCO)c(CC)c1Oc1cc(C#N)cc(C#N)c1` the value was “inactive”; for `CC1(C)CC[C@]2(C(=O)O)CC[C@]3(C)C(=CCC4[C@@]5(C)CC[C@H](O[C@@H]6O[C@H](C(=O)O)[C@@H](O)[C@H](O[C@@H]7O[C@H](CO)[C@H](O)[C@H](O)[C@H]7O)[C@H]6O[C@@H]6O[C@H](CO)[C@@H](O)[C@H](O)[C@H]6O)C(C)(C)C5CC[C@]43C)[C@@H]2C1` (stereo partly drawn), “inactive”; for `CC(C)C(NC(=O)c1ccc(O)cc1)C(=O)N1CCCC1C(=O)Nc1c(O)cccc1C(=O)O` (stereo not drawn), “inactive”. On the same count and under the same terms, for `CC(=O)NC1CC(=O)C23C(=O)NC(Cc4c[nH]c5ccccc45)C2C(C)=C(C)C(O)C3/C=C/CC(C)/C=C(/C)C(O)C1O` (stereo not drawn) the value was “inactive”; for `CC(C)C1NC(=O)C(CC2(O)c3ccccc3N3C(=O)C(Cc4ccccc4)NC32)NC1=O` (stereo not drawn), “inactive”. In the case of `C[C@@H]1CC2OC(=O)C3=C2C(CCC3O)[C@@]12C[C@@H](c1ccoc1)OC2=O` (stereo partly drawn), the Potency result is “inactive”. Same read-out and setting: for `O=C(O)c1cc(C(F)(F)F)ccc1N1CC[C@H](OCc2ccccn2)C1` the value was “inactive”. For `CC(O)C1NC(=O)C2CCCN2C1=O` (stereo not drawn), the Potency entry is “inactive”. Consider `O=C(OCC1OC(Oc2ccc(O)cc2COC(=O)C2(O)C(O)CCC(=O)C2OC(=O)C2C=CCC2)C(OC(=O)C2C=CCC2)C(O)C1O)C1C=CCC1` (stereo not drawn), for which the Potency result was “inactive”. Turning to `C=C1CC23CC1CCC2C12OC(=O)C(C)(C(O)CC1O)C2C3C(=O)O` (stereo not drawn), the Potency entry was “inactive”. Same read-out and setting: for `COc1cc(C(=O)OC[C@H]2O[C@@H](OC(C)(C)C(=O)O)[C@H](O)[C@@H](O)[C@@H]2O)cc(OC)c1O` the value was “inactive”. Turning to `O=C(O)/C=C/c1ccc2occc2c1O[C@@H]1O[C@H](CO)[C@@H](O)[C@H](O)[C@H]1O`, the Potency entry was “inactive”. Regarding `COc1cc2nc(=NC(=O)c3cccnc3)n3c(c2cc1OC)NCC3`, the Potency result is “inactive”. Same read-out and setting: for `C[C@H]1[C@H](C)CC[C@]2(C(=O)O)CC[C@]3(C(=O)O)C(=CCC4[C@@]5(C)CC[C@H](O[C@@H]6O[C@@H](C)[C@H](O)[C@@H](O)[C@H]6O)C(C)(C)C5CC[C@]43C)[C@H]12` (stereo partly drawn) the value was “inactive”; for `COC(=O)[C@H](Cc1cccc(C(=N)N)c1)[C@@H](C)NC(=O)c1ccc(-c2cc[n+]([O-])cc2)cc1`, “inactive”; for `Cc1cc(OCCN2CCOCC2)nn1-c1ccc2ccccc2c1`, “inactive”.

As to `CC1=C(CO)C2(C)CCCC(C)(C)C2C(O)C1O` (stereo not drawn), the Potency result was “inactive”. Same read-out and setting: for `Cc1onc(-c2c(Cl)cccc2Cl)c1CC(=O)NCc1ccc(OCC(F)(F)F)nc1` the value was “inactive”.

Consider `C/C(=C/CO)CC[C@H]1[C@]2(C)C[C@H](O)CC(C)(C)[C@H]2CC[C@]1(C)O`, for which the Potency entry is “inactive”.

As for `C[C@]12CC/C(=N\OCC(=O)O)C=C1CC[C@@H]1[C@@H]2[C@@H](O)C[C@@]2(C)[C@H]1CC[C@]2(O)C(=O)CO`, the Potency entry was “inactive”.

Turning to `OC[C@H]1O[C@@H](O[C@H]2[C@H](O)[C@@H](CO)O[C@@H](OCc3ccccc3)[C@@H]2O[C@@H]2OC[C@](O)(CO)[C@H]2O)[C@H](O)[C@@H](O)[C@@H]1O`, the Potency entry was “inactive”.

Regarding `CCCO[C@@H]1O[C@H](CO)[C@@H](O)[C@H](O)[C@H]1O[C@@H]1OC[C@@H](O)[C@H](O)[C@H]1O`, the Potency entry was “inactive”. On to `CC1(C)CCC[C@@]2(C)[C@H]1[C@H](O)C=C(CO)[C@]2(O)CO`, for which the Potency entry was “inactive”. `CC1(C)O[C@H]2CC(=O)OC[C@@]23C1=C(O)C(=O)[C@]1(C)C3CC[C@@]2(C)[C@H](c3ccoc3)OC(=O)[C@H]3O[C@]321` (stereo partly drawn): the Potency result is “inactive”. Same read-out and setting: for `CCOc1ncc(S(=O)(=O)N2CCN(CC)CC2)cc1-c1nc2c(CC)n(CCOC)nc2c(=O)[nH]1` the value was “inactive”; for `COc1cc(O)cc2c1C(=O)OC(C)CCCCCCC2` (stereo not drawn), 14.1 µM (active).

On to `C/C(=C\C(=O)C[C@@]12C(=O)O[C@]3(C)CC[C@H]1C[C@H]23)C(N)=O`, for which the Potency result was “inactive”. Still for that read-out and setting: for `CC1(C)CC2C3=CCC4[C@@]5(C)CC[C@H](OC6OCC(O)C(OC7OC(CO)C(O)C(O)C7O)C6O)C(C)(C)C5CC[C@@]4(C)[C@]3(C)C[C@H](O)[C@@]2(CO)[C@H](OC(=O)c2ccccc2)C1` (stereo partly drawn) the value was “inactive”.
